Screens deposited in PubChem by ICCB-Longwood Screening Facility, Harvard Medical School.
Hits are enriched below; roughly 1.5% of the tested compounds scored in any of these assays.
AID504770: growth inhibitors of E. coli YBA685 in a screen for V. cholerae RctB (chromosome II replication) inhibitors; E. coli YBA685 rctB-dependent plasmid, OD600 growth, 3 h; hits give low values; z-score (concentration not given with the values); hit rate 0.27% among 130,000; in the data active = z-score below about -2, passing the limit was not always enough
Polio RdRp inh: inhibitors of poliovirus RNA polymerase binding and polymerization | hit rate 0.66% among 150,000 | % elongation, % (compound at 16.7 µg/mL) | P03300 | poliovirus polymerase elongation, fluorescence polarization; hits give low values | AID 588519; in the data active = % elongation below about 90%
MbtI inh: MbtI salicylate synthase inhibition; purified MbtI enzyme, fluorescence intensity read-out; hit rate 0.89% among 100,000; inhibition, % (test concentration not listed); P9WFX0; in the data active = inhibition mostly above about 56%, no sharp cut-off; inactive = mostly below about 77%
Target sequence (P9WFX0 whole entry, looked up): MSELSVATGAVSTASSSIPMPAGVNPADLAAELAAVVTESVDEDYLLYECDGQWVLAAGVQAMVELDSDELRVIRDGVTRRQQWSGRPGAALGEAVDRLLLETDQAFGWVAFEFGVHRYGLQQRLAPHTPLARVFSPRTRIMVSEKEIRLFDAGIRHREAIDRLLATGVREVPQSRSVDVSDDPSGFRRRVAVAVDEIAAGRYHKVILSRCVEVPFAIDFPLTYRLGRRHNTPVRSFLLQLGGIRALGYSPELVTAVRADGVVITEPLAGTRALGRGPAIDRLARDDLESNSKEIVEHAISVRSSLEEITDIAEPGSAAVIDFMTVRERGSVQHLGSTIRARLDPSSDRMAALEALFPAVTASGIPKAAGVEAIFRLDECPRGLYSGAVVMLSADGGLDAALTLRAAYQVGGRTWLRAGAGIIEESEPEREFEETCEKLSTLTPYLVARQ
Mtb MenB inh: inhibitors of Mycobacterium tuberculosis MenB enzyme; hit rate 0.43% among 100,000; MenB enzyme assay, absorbance read-out; P9WNP5; inhibition, % (concentration not given with the values); AID 540299; in the data active = inhibition above about 21%, passing the limit was not always enough
* marks the source's active call; other numbers are inactive results; ! = not active in a repeat.

For CCOC(=O)Cc1c[nH]c2ccccc12 the results were AID504770 1.1, Polio RdRp inh 100, MbtI inh -16 and Mtb MenB inh 6.
COc1ccccc1/C=C1/SC(=S)NC1=O was read as AID504770 0.15, Polio RdRp inh 107 and MbtI inh -2.
O=C1c2ccccc2C(=O)C1c1ccc(OC(F)F)cc1 was read as AID504770 -0.05, Polio RdRp inh 96, MbtI inh 80* and Mtb MenB inh -10.
For COC(=O)C(N)C12CC3CC(CC(C3)C1)C2 (stereo not given) the results were AID504770 0.3, Polio RdRp inh 101, MbtI inh 3 and Mtb MenB inh 17.
For CCCN1CCCc2cc(CN)ccc21 the results were AID504770 -0.5, Polio RdRp inh 26*, MbtI inh 31 and Mtb MenB inh -77.
For CN1C(=O)NC(=O)/C(=C\C=C\c2ccco2)C1=O the results were AID504770 -0.15, Polio RdRp inh 105, MbtI inh 21 and Mtb MenB inh -268.
For CCn1cc(C(=O)O)c(=O)c2cc(F)c(N3CCN(C(=O)c4ccc(F)cc4)CC3)cc21 the results were AID504770 -3.7*, Polio RdRp inh 102, MbtI inh -94 and Mtb MenB inh -19.
N#Cc1cc2cc(Br)ccc2oc1=O was read as AID504770 -1, Polio RdRp inh 102, MbtI inh -13 and Mtb MenB inh -16.
For CO[C@@H]1[C@@H](OC(N)=O)[C@@H](O)[C@H](Oc2ccc3c(O)c(NC(=O)c4ccc(O)c(CC=C(C)C)c4)c(=O)oc3c2C)OC1(C)C the results were AID504770 0.3, Polio RdRp inh 99, MbtI inh 4 and Mtb MenB inh 2.
`Oc1c(Br)cc(Cl)cc1/C=N/c1ccccn1` gave AID504770 -1.3, Polio RdRp inh 75*, MbtI inh 163 and Mtb MenB inh -104.
CC1=CC(=O)C(CCCC2=CC(=O)C=CC2=O)=CC1=O was read as AID504770 0.45, Polio RdRp inh 102, MbtI inh 100* and Mtb MenB inh 0.
For O=C(COCc1nc2ccccc2s1)Nc1ccc(-c2nnc3n2CCCCC3)cc1 the results were AID504770 -0.05, Polio RdRp inh 89*, MbtI inh -1 and Mtb MenB inh -23.
Screening CC(=Nc1ccccc1)C1=C(O)CCCC1=O returned AID504770 -0.55, Polio RdRp inh 103, MbtI inh 3 and Mtb MenB inh 0.
`O=C1NC(=S)NC(=O)C1C1CCCCC1` gave AID504770 -0.8, Polio RdRp inh 104, MbtI inh 12 and Mtb MenB inh -32.
Screening Cc1nc(-c2ccc(C(=O)O)cc2)cs1 returned AID504770 1.9, Polio RdRp inh 103, MbtI inh 20 and Mtb MenB inh 28*.
`CCc1cc(=O)oc2c(C)c(OCC(=O)Nc3ccc4c(c3)OCO4)ccc12` gave AID504770 -0.7, Polio RdRp inh 80*, MbtI inh 7 and Mtb MenB inh -20.
`CC(C)(O/N=C(/C(=O)N[C@@H]1C(=O)N2C(C(=O)[O-])=C(C[n+]3ccccc3)CS[C@H]12)c1csc(N)n1)C(=O)O` gave Polio RdRp inh 98, MbtI inh 2 and Mtb MenB inh -5.
`COc1ccc(CCNC(=O)c2ccc3c(c2)N(Cc2ccccc2)C(=O)c2ccccc2S3=O)cc1OC` (stereo not given) gave Polio RdRp inh -15*.
`CC(=NCc1cccnc1)c1c(C)[nH]n(-c2nc3ccccc3s2)c1=O` gave AID504770 -0.15, Polio RdRp inh 98, MbtI inh 8 and Mtb MenB inh 34*.
`COc1cc(C=C(C#N)C#N)ccc1O` gave AID504770 -0.15, Polio RdRp inh 98, MbtI inh 59* and Mtb MenB inh inactive.
Screening CCOC(=O)Cn1c(=O)oc2cc(S(=O)(=O)N(CC)CC)ccc21 returned AID504770 0.15.
For COc1ccccc1N1CCN(C(=O)Nc2cn(CC(C)C)c(=O)c3ccccc23)CC1 the results were Polio RdRp inh 104.
Cc1cc(Nc2ccc(N(C)C)cc2)n2c(nc3ccccc32)c1C#N was read as AID504770 2.4, Polio RdRp inh 107, MbtI inh -4 and Mtb MenB inh -36.
`O=C1NC(=O)C(=Cc2ccc(Sc3ccc(Cl)cc3)o2)C(=O)N1` gave AID504770 0.5, Polio RdRp inh 104, MbtI inh 92* and Mtb MenB inh -26.
`Cc1cccc(C(=O)NCc2n[nH]c(=S)n2-c2ccccc2)c1` gave AID504770 1.6, Polio RdRp inh 102, MbtI inh 58* and Mtb MenB inh 2.
For O=C(Nc1cccc(C2=NCCN2)c1)Nc1cccc(C2=NCCN2)c1 the results were AID504770 0.1, Polio RdRp inh 68* and Mtb MenB inh 4.
Screening Cc1nn(-c2ccccc2)c(-c2ccc(O)cc2O)c1-c1ccccn1 returned AID504770 2.3, Polio RdRp inh 100, MbtI inh 53 and Mtb MenB inh 0.
`CCn1c2ccccc2c2nc(C)sc21` gave AID504770 -0.55, Polio RdRp inh 107 and Mtb MenB inh -2.
`CC(C)c1ccc(C2=CC(=O)C=CC2=O)cc1` gave AID504770 -2, Polio RdRp inh 105, MbtI inh 89 and Mtb MenB inh -8.
For c1ccc(CCc2nn3c(COc4ccccc4)nnc3s2)cc1 the results were AID504770 -1, Polio RdRp inh 99, MbtI inh 76* and Mtb MenB inh -34.
O=C(NC1CCCC1)C(c1ccccn1)N(C(=O)c1ccc2c(c1)OCCO2)c1ccccc1 (stereo not given) was read as AID504770 -0.2, Polio RdRp inh 102, MbtI inh -1 and Mtb MenB inh 19.
CN1C(=O)/C(=C/c2ccc(I)o2)C(=O)NC1=S was read as AID504770 1.1, Polio RdRp inh 95, MbtI inh 83* and Mtb MenB inh -116.
Screening N#CCc1ccc(OC(F)F)cc1 returned AID504770 0.15, Polio RdRp inh 31*, MbtI inh 0 and Mtb MenB inh -14.
Screening Cc1ccc2oc(-c3ccccc3C(=O)O)cc(=O)c2c1 returned AID504770 -0.4.
Cc1cc(Br)ccc1NC(=O)c1sc2nc3n(c(=O)c2c1C)CCCC3 was read as Polio RdRp inh 110.
Cc1cc(C)c(C#N)c(Cl)n1 was read as AID504770 0.15, Polio RdRp inh 101, MbtI inh -2 and Mtb MenB inh -32.
For COC(=O)c1cccc(NS(=O)(=O)c2ccccc2)c1 the results were AID504770 0.25.
Screening O=C(O)CCC(=O)OC[C@@H](NC(=O)C(Cl)Cl)[C@H](O)c1ccc([N+](=O)[O-])cc1 returned AID504770 -1.2, Polio RdRp inh 100, MbtI inh -15 and Mtb MenB inh -1.
For CCCOC(=O)c1ccc(NC(=O)C(F)(F)F)cc1 the results were AID504770 -0.8.
`COc1ccc(C(=O)n2c(=S)nc3cc(C)ccn32)cc1` gave AID504770 1.9, Polio RdRp inh 79* and Mtb MenB inh -16.
Screening COc1ccc2c(COC(=O)c3c(-c4ccccc4)noc3C)cc(=O)oc2c1 returned AID504770 -0.65, Polio RdRp inh 109, MbtI inh 52 and Mtb MenB inh -22.
For S=c1[nH]nc(NC2CC2)s1 the results were AID504770 2.2, Polio RdRp inh 102, MbtI inh 89* and Mtb MenB inh -37.
